Rows were chosen to be rich in hits. Some 4.8% of all compounds tested hit in one or more screens of this group.
ALR inh: inhibitors of human ALR sulfhydryl oxidase, primary screen, biochemical, H2O2 detection, HRP-luminol luminescence, single point | purified ALR, DTT oxidation | inhibition, % (concentration not given with the values) | 3.8% of 290,000 active;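 active = mean replicate inhibition above about 79%, with every replicate also reaching it, limit read from the data; inconclusive = only one of the two criteria met; inactive = mean below limit and not every replicate reaching it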
Target sequence (P55789 whole entry, looked up): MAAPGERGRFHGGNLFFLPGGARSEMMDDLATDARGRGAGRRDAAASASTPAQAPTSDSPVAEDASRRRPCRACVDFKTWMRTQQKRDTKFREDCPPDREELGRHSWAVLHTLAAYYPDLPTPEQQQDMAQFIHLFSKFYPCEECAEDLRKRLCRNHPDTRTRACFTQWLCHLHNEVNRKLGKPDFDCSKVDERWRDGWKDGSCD
HIF activator: HIF pathway transcriptional activators, primary screen, cell-based, U2OS HRE-luciferase, luminescence; AID 1910, 2009; U2OS HRE-luciferase reporter; normalized: DMSO 0%, desferrioxamine 100%; activation, % at 7.5 µM (by protocol); 0.32% of 300,000 active;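 active = mean activation of at least 10% of the iron chelator positive control signal, with at least half of replicates also reaching 10%; inconclusive = mean and replicate majority disagree about reaching 10%; inactive = mean and most replicates under 10%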
Mot1-301 SUMO: yeast Mot1-301 growth rescue at high temperature, primary screen, SUMOylation pathway inhibitor project, S. cerevisiae, ATP luminescence, 38.5C; 1% of 320,000 active; S. cerevisiae Mot1-301 growth rescue; percent above DMSO median, 100 means doubled; growth rescue, % at 18.8 µM;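 active = every valid replicate shows activation above 250% relative to neutral control wells; inactive = the rest, any valid replicate at or below 250%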;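 note: OY570 slx delta 5 strain wells were the positive control but not used for scaling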
AI-2 QS mod: Vibrio harveyi AI-2 quorum sensing modulators, primary screen, JMH597 strain, luminescence/OD600 ratio; AID 2094, 2009; Vibrio harveyi JMH597 AI-2 luminescence/OD600 ratio, 9 h; hits give low values; strain lacks LuxN and CqsS sensors; 0 = neutral-control median; 0.4% of 300,000 active; activity change, % at 7.5 µM; in the data active = activity change below about -75%, passing the limit was not always enough; inconclusive = no clear call, values can overlap the other calls;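 note: luminescence divided by OD600 gain over 9 h not by final OD600 alone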
Yeast Mot1 SUMO: growth restoration of Mot1-301 yeast on galactose, dose response, SUMO pathway inhibitor project, whole organism, S. cerevisiae, ATP luminescence, cherry-picked samples | shares compounds with Mot1-301 SUMO | S. cerevisiae Mot1-301 galactose growth, 24 h; -100 = growth of slx-deleted rescue strain | growth activity, percent, % at 42 µM | 2,300 tested, under 10 active;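 active = Signal drops as the depositor expects, and the fitted half-maximal dose is no more than ten times the top valid tested dose; inconclusive = Poor fit, or a flat curve whose signal drops by 30% to 70%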;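 note: more negative values mean stronger growth rescue toward the control strain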
Numbers without * were called inactive; ? = inconclusive; · = no result given; + = active, no number.

SMILES	ALR inh	HIF activator	Mot1-301 SUMO	AI-2 QS mod	Yeast Mot1 SUMO
COc1ccc(-c2cc(C#N)nc(N3CCN(c4ccccc4)CC3)n2)cc1	-5	-1	425*	12	0
COc1ccc(-c2csc(NC(=O)C3CSC4(C)CCC(=O)N34)n2)cc1 (configuration not stated)	-6	·	391*	·	1
Cc1c(C(=O)O)sc2[nH]c(=O)n(Cc3ccccc3)c(=O)c12	·	-5	164	3	·
COc1ccc2nc(C)cc(SCC(=O)N/N=C/c3cccc4ccccc34)c2c1	0	1	4	38	·
CCOC(=O)C1(CC)NC(c2ccc(OC)c(OC)c2)C2C(=O)N(c3cccc(C(C)=O)c3)C(=O)C21 (configuration not stated)	5	-1	10	10	·
CCN(CC(=O)NCc1cccs1)C(=O)c1ccc(S(=O)(=O)Nc2ccccc2C)cc1	-6	-1	-6	15	·
CC(=O)Nc1ccc(-c2csc(Nc3ccc(Cl)cn3)n2)cc1	·	2	21	19	·
CC(=O)NCCn1c(SCc2cccc([N+](=O)[O-])c2)nc2ccccc2c1=O	-2	-1	108	16	·
O=C1c2ccccc2S(=O)(=O)N1Cc1cc(=O)n2ccsc2n1	-1	-1	383*	10	1
Cc1cc(C)n(CCCNC(=O)CN(C)S(=O)(=O)c2ccc(Cl)cc2)n1	-2	-6	817*	-5	0
CCNCCNC(=O)c1c(O)c2c([nH]c1=O)CCCC2	14	0	+	10	0
COc1ccc2[nH]c(=O)c(CN(C(=O)c3cccnc3)c3ccccc3)cc2c1	-3	0	-5	25	·
CN(C)/C=C/C(=O)c1ccncc1	-9	0	877*	-1	0
Cc1nc(C)n(CC(=O)N2CCCC(C(=O)c3cccc4ccccc34)C2)n1 (configuration not stated)	-13	1	365*	20	-1
CC(C)N(Cc1ccccc1)S(=O)(=O)c1ccc2c(c1)NC(=O)CO2	-26	0	·	-3	·
CCOc1ccccc1/C=N/NC(=O)C[n+]1ccccc1	14	·	12	·	·
O=c1c2ccccc2ncn1Cc1ccc(Cl)cc1	·	-1	987*	5	0
COc1cccc(CN2CCN(C(=O)c3cccc4ccccc34)CC2)c1OC	-6	0	735*	9	0
Cc1ccc(S(=O)(=O)NCc2ccc(C(=O)N3CCN(c4ccccn4)CC3)cc2)cc1	-3	-1	662*	5	1
CC(Cc1ccc(O)c(O)c1)C(C)Cc1ccc(O)c(O)c1 (configuration not stated)	99*	0	553*	2	0
CC(C)CN1C(=O)/C(=C/c2ccco2)NC1=S	9	0	-11	27	·
CCCCOCCCNS(=O)(=O)Cc1ccccc1	-5	0	366*	26	0
O=Cc1ccc(OC(=O)Cc2ccc(F)cc2)cc1	-6	-2	14	6	·
CC1CCCCN1C(=O)C(Cc1ccccc1)N1C(=O)C2CCCCC2C1=O (configuration not stated)	-4	0	862*	36	-1
CCCCn1c(N)c(N(CCC(C)C)C(=O)C2CCCN(C(=O)c3ccc(Cl)cc3)C2)c(=O)[nH]c1=O (configuration not stated)	-10	2	-15	17	·
NN1C(=O)NC(c2ccccc2)(c2ccccc2)C1=O	-2	-48	543*	26	0
Cc1cc(OCc2cc(C(=O)N(Cc3nccn3C)C(C)C)no2)cc(C)c1Cl	2	1	-2	19	·
